Results filed as inconclusive are left out. Unmarked numbers belong to inactive results. Active and inactive are the calls of the source. Calls follow the shape of the dose curve; as a rule, active = well fitted inhibition curve with a large enough effect in the signal ratio in the repeat runs (not every such curve was filed as active); inconclusive = weak or mixed curves, or effect the other way; inactive = flat fitted curve, though single readings scatter; the % refers to the signal ratio.
Assay: cAMP Responsive Elements (CRE) small molecule antagonists, cell-based qHTS assay (AID 1963591)
Conditions: CRE-bla HEK293T, beta-lactamase FRET ratio; series mostly up to 92.4 µM; activity change, negative = inhibition: at the top concentration
Source text: U.S. Tox21 Program National Center for Advancing Translational Sciences [NCATS] Division of Preclinical Innovation [DPI] U.S. Environmental Protection Agency [EPA] National Institutes of Environmental Health Sciences [NIEHS] National Toxicology Program [NTP] U.S. Food and Drug Administration [FDA] Tox21 Assay Overview: CREB (cyclic-AMP Responsive Element Binding Protein) is a cellular transcription factor. It binds to certain DNA sequences called cAMP Responsive Elements (CRE) and regulates the transcription of the genes. […] This cell line can be used to find agonists/antagonists of the cyclic AMP signaling pathway. The activation of the report gene under culture conditions can be detected by fluorescence intensity. This cell line has been used to screen the Tox21 10K compound library to […].
Tox21 Assay Protocol Summary: CRE-bla Hek 293T cells were suspended in assay medium (DMEM containing 10% dialyzed FBS, 0.1 mM NEAA, 1 mM sodium pyruvate and 25 mM HEPES) and dispensed at 2,000 cells/4 uL /well into 1536-well black wall/clear bottom plates using a Multidrop Combi (ThermoFisher Scientific, Waltham, MA) dispenser. After the assay plates were incubated at 37 C/5% CO2 for 18 hrs, 23 nL of compounds dissolved in DMSO, positive controls or DMSO only was transferred to the assay plate by a pintool workstation (Kalypsys, San Diego, CA), followed by addition of 1 […] uL of 1.25uM NKH477 (0.25 uM as final concentration) in assay medium using a Flying Reagent Dispenser (Aurora Discovery, San Diego, CA). The plates were incubated at 37 C and 5% CO2 for 3 hrs. Then 1 uL of LiveBLAzer B/G FRET substrate (Invitrogen, Carlsbad, CA) was added to each well using Bioraptr Flying Reagent Dispenser (FRD, Aurora Discovery, San Diego, CA). The plates were incubated at room temperature for 2 h.
% is scaled to controls: 0 for no effect and ±100 for the full control effect.

Structure (SMILES)	activity change, negative = inhibition	Potency
O=C(O)/C=C/c1cnc[nH]1	-0.0962%	
NCCN1CCNC1=O	-0.538%	
CCCCCCCCSCCO	-11.7%	
COc1cc(C(=S)N2CCOCC2)ccc1O	-2.4% [at 42.4 µM]	
Nc1ccc2c(S(=O)(=O)O)cccc2c1S(=O)(=O)O	-8.79% [at 42.4 µM]	
CCCCC(CC)COC(=O)CC(C(=O)OCC(CC)CCCC)S(=O)(=O)O (stereo not given)		inactive
CN(C)CCCN(C)CCCN(C)C	5.95%	
CCCSc1ccc2nc(NC(=O)OC)[nH]c2c1		inactive
CC(C)OC(=O)CCCCC(=O)OC(C)C	-0.617%	
CCCCCCCCS(=O)(=O)Cl	-3.91%	
NCCNCCNCCNCCN	-9.22% [at 8.39 µM]	
c1cnc2cc3c(cc2n1)C1CNCC3C1	0.996% [at 42.4 µM]	
O=Cc1cc2ccccc2o1	0.826%	
Nc1cc(=O)[nH]c(N)n1	4.36% [at 42.4 µM]	
C=CCCCCCCCCCCCC	10.4%	
CCC(C(=O)OCCOCCN(CC)CC)c1ccccc1 (stereo not given)	-2.7% [at 42.4 µM]	
CC(C)(C)c1ccc(O)c(O)c1	-14.8%	
N[C@@H](Cc1c[nH]c2ccc(O)cc12)C(=O)O		inactive
CCC(COC(=O)CCS)(COC(=O)CCS)COC(=O)CCS	23.3%	
O=C(c1ccccc1)c1ccccc1O	-19.4%	

Structure (SMILES)	activity change, negative = inhibition	Potency
CO[C@@]1(NC(=O)C(C(=O)O)c2ccc(O)cc2)C(=O)N2C(C(=O)O)=C(CSc3nnnn3C)CO[C@@H]21 (stereo not given in full)	2.27% [at 42.4 µM]	
O=C(c1ccc(O)cc1O)c1ccc(O)cc1O	7.52%	
Nc1cc(C(Cl)=C(Cl)Cl)c(S(N)(=O)=O)cc1S(N)(=O)=O	0.127% [at 42.4 µM]	
Cc1occc1S	-4.85%	
O=C(O)/C=C/c1ccccc1	-9.89%	
C#CC(C)(O)CC(C)C (stereo not given)	0.825%	
CCC(=O)CC	-4.82%	
NC(=O)Nc1ccc(Cl)cc1	-17.3%	
O=C(O)/C=C/C(=O)O		inactive
[Cl][In]([Cl])[Cl]	-2.87%	
CC(=O)CC(N)=O	0.809%	
O=C(c1ccccc1O)c1ccccc1O	-16.3%	
CCC(=O)OC(C)(C)C1CC=C(C)CC1 (stereo not given)	-1.83%	
COC(=O)c1ccccc1C(=O)O	-1.25%	
CCCCCCCCCCCCCCC(=O)O	2.79%	
CCOCCOCC	2.75%	
C=CC(=O)OCCOC(=O)C=C	13.1%	
CC(C)C(=O)C(C)C	-1.24%	
CCc1ccc(Br)cc1	-2.96%	
CC(C)(C)C(=O)OCOP(=O)(COCCn1cnc2c(N)ncnc21)OCOC(=O)C(C)(C)C	21% [at 42.4 µM]	

Source: PubChem BioAssay (Tox21)
